Source: PubChem BioAssay AID1619 (SRMLSC, 2009)
About 830 (0.38%) of roughly 220,000 compounds were called active.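 How the source made its calls: active means compound inhibiting the enzyme by more than half at any dose during confirmatory dose-response retesting; inconclusive means strong single-dose inhibitors picked by rank but not retested; inactive means the rest.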 Only a sample is shown. Potency and affinity values are given separately.

target: Leucine aminopeptidase (Plasmodium falciparum (isolate 3D7)) (UniProt Q8IL11); test: P. falciparum M17LAP inhibitors, primary screen, biochemical, fluorogenic H-Leu-NHMec substrate, 1536-well (AID 1619); conditions: recombinant M17LAP, H-Leu-NHMec fluorogenic kinetic assay; at 30 µM; stronger effect = higher value;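 further: plate controls were full reaction with DMSO carrier for no effect and no enzyme background for full effect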
Sequence (Q8IL11 whole entry, looked up): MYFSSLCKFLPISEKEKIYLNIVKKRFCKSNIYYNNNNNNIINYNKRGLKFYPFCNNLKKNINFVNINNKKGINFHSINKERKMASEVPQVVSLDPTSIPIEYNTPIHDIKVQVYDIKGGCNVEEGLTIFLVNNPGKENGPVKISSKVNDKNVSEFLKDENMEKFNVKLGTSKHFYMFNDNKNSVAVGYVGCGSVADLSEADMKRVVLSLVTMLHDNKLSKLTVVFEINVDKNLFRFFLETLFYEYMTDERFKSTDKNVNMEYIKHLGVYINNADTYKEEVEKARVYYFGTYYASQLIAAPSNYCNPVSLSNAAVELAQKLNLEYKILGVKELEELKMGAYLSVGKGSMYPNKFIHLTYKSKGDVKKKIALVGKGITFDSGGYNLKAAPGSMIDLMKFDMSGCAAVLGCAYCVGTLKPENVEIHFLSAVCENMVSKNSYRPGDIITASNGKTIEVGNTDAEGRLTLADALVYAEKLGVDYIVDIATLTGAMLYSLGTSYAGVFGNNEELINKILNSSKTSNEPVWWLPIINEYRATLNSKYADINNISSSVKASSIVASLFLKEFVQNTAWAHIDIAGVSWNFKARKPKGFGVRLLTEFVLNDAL

inhibition, inactive:
O=c1cc(NCC2CCCO2)[nH]c(=O)n1-c1ccc(Cl)cc1 (stereo unspecified) 3.43%, C=CCNS(=O)(=O)c1nc(C)c(Cl)c(C)c1C#N 9.01%, CC(Sc1ncc(C#N)c(N)n1)C(=O)Nc1ccccc1 (stereo unspecified) 9.93%, CCc1nnc(NS(=O)(=O)c2ccc(NC(=O)COc3ccc(Cl)c(C)c3)cc2)s1 52.7%, CCc1nnc(NS(=O)(=O)c2ccc(NC(=O)OC)cc2)s1 6.85%, CCc1nnc(NS(=O)(=O)c2ccc(NC(=S)NC(=O)/C=C/c3ccccc3)cc2)s1 23.5%, CCc1nnc(NS(=O)(=O)c2ccc(NC(=S)NC(=O)/C=C/c3ccc(F)cc3)cc2)s1 53%, CCc1nnc(NS(=O)(=O)c2ccc(N/C=C\C(=O)c3ccc4ccccc4c3)cc2)s1 12.1%, CCc1nnc(NS(=O)(=O)c2ccc(NC(=O)/C=C/c3ccccc3Cl)cc2)s1 1.04%, CCc1nnc(NS(=O)(=O)c2ccc(NC(=O)c3cccc4ccccc34)cc2)s1 15%, CCc1nnc(NS(=O)(=O)c2ccc(NC(=S)NC(=O)/C=C/c3ccc(OC)cc3)cc2)s1 40.7%, Cc1ccc(Nc2nnc(SCC(=O)NCCN3C(=O)CSC3=O)s2)cc1C 54.4%, O=C(NCCc1c[nH]c2ccccc12)c1c(Cl)nc2sccn12 -3.3%, O=C(NCc1ccncc1)c1cn(-c2ccccc2)nc1-c1cccnc1 9.29%, CCOC(=O)Cc1nnc(Nc2ccc(C)cc2C)c2ccccc12 -12.3%, CC(C)CCNC(=O)C1CCC(=O)N1C(C)C (stereo unspecified) -2.71%, N#CCCN(CC(=O)O)S(=O)(=O)c1ccccc1 -11.6%, CCc1ccc(C(=O)Nc2nnn(CC)n2)cc1 10.2%, C1CCCCCC2(CCCCC1)OCC(CN1CCOCC1)O2 (stereo unspecified) 1.36%, Cc1c(C(=O)c2ccccc2)c2ccccn2c1CCc1ccccn1 5.7%, CC1(c2ccccc2)NC(=O)N(CC(=O)Nc2cccc(C#N)c2)C1=O (stereo unspecified) -4.04%, N#Cc1cccc(NC(=O)COC(=O)c2cccc(N3C(=O)c4ccccc4C3=O)c2)c1 8.44%, CCCCc1ccc(NC(=O)CN2NS(=O)(=O)c3ccccc3C2=O)cc1 52.6%, O=C(CN1NS(=O)(=O)c2ccccc2C1=O)Nc1ccccc1OC(F)F 43.5%, O=C1CSC(c2cccnc2)N1c1ccc(F)cc1 (stereo unspecified) 9.53%, CC(=O)Nc1ccc(CN2CCCC(CO)(Cc3ccccc3C)C2)cc1 (stereo unspecified) -0.77%, Nc1nc2n(n1)C(c1ccco1)CC(c1ccc(Cl)cc1)N2 (stereo unspecified) -19.4%, Cc1cccc(OC(=O)C2C(c3ccccc3)C(C(=O)O)C2c2ccccc2)c1 (stereo unspecified) 33.4%, COc1ccc(/C=C2/SC(=O)NC2=O)cc1 25.1%, Nc1c(-c2cccc(Cl)c2)cnn1-c1cccc(C(F)(F)F)c1 5.43%, COc1ccc(OC)c(NC(=O)C2CCCC2)c1 -9.43%, C=C1C(C(=O)Nc2ccc(OCC)cc2)C1C(=O)Nc1ccc(OCC)cc1 (stereo unspecified) -7.51%, CCOc1ccc(NC(=O)C2C3CCC4C(CCC32)C4(Cl)Cl)cc1 (stereo unspecified) 9.32%, COc1ccc(OC)c(NC(=O)C2CCCCC2)c1 5.19%, CC(=O)NC(=O)NC1OC(=O)C(Cl)=C1Cl (stereo unspecified) 4.19%, Cn1nc(C(=O)NCCOc2ccccc2)c2ccccc2c1=O -0.35%, CCOC(=O)CSCC(NC(=O)OC(C)(C)C)C(=O)OCC (stereo unspecified) 0.56%, CCOC(=O)C(CSCC(=O)c1ccc(Cl)cc1)NC(=O)OC(C)(C)C (stereo unspecified) 25.7%, CCN(CC)S(=O)(=O)c1ccc(N)cc1 11.4%, CCCSc1ccc(C(=O)Nc2ccc(Cl)cc2)cn1 -6.5%, Cc1cc(/C=C(\C#N)C(=O)NCc2ccco2)c(C)n1-c1cccnc1 20.4%, COc1ccc(-n2c(C)cc(/C=C(\C#N)C(=O)NCc3ccco3)c2C)cc1 -8.8%, Cc1ccc(-n2c(Cc3cccn3C)nnc2SCC(=O)NCc2ccco2)cc1 20.7%, Cc1ccc(Cn2ccc(C3CC3)n2)cc1 -1.75%, CC(=O)NC1(C(=O)O)CCCC1 9.39%, COC(=O)C1=C(O)C2(C(=O)O)CC(C(=O)OC)=C(O)C(C(=O)O)(C1)C2 -3.67%, Cc1ccc(S(=O)(=O)NCCCCCC(=O)Nc2ccccc2)cc1 3.08%, CCN1C(=O)/C(=C2/C=Cc3ccccc3N2CC)SC1=S -0.63%, CCCc1[nH]nc2c1C(c1ccsc1)C(C#N)=C(N)O2 (stereo unspecified) 2.74%, N#CC1=C(N)Oc2n[nH]c(-c3ccccc3)c2C1c1ccncc1 (stereo unspecified) 62.5%, CC(C)CC1C(C#N)=C(N)Oc2n[nH]c(-c3cccs3)c21 (stereo unspecified) 73.3%, Cc1[nH]nc2c1C(CC(C)C)C(C#N)=C(N)O2 (stereo unspecified) 14.9%, CC(C)(C)c1[nH]nc2c1C(c1cccnc1)C(C#N)=C(N)O2 (stereo unspecified) 5.24%, CCc1[nH]nc2c1C(c1cccnc1)C(C#N)=C(N)O2 (stereo unspecified) 11.3%, Cc1[nH]nc2c1C(c1ccsc1)C(C#N)=C(N)O2 (stereo unspecified) 29.4%, CCCc1[nH]nc2c1C(c1ccncc1)C(C#N)=C(N)O2 (stereo unspecified) 30.1%, CO/N=C/NC(=O)c1c(OC)ccnc1Oc1ccccc1 6.63%, CSCCC(NC(=O)c1ccc([N+](=O)[O-])cc1Cl)C(=O)OCC(=O)N(C)C (stereo unspecified) -3.36%, O=C(Nc1ccccc1C(=O)N1CCOCC1)C1CCCO1 (stereo unspecified) -7.06%, Cc1[nH]nc2c1C(CCc1ccccc1)C(C#N)=C(N)O2 (stereo unspecified) 68.1%, CCCc1[nH]nc2c1C(c1ccc(O)c(OC)c1)C(C#N)=C(N)O2 (stereo unspecified) 29.1%, CC(C)c1[nH]nc2c1C(c1cccnc1)C(C#N)=C(N)O2 (stereo unspecified) 13.5%, COC(=O)Cc1[nH]nc2c1C(c1ccc(O)c(OC)c1)C(C#N)=C(N)O2 (stereo unspecified) 17.1%, Cc1ccc(-c2ccc(C3C(C#N)=C(N)Oc4n[nH]c(C)c43)o2)cc1 (stereo unspecified) 15.7%, CCCc1[nH]nc2c1C(c1cccnc1)C(C#N)=C(N)O2 (stereo unspecified) 9.46%, Cc1ccc(C2C(C#N)=C(N)Oc3n[nH]c(C)c32)cc1 (stereo unspecified) 52.9%, CCCc1[nH]nc2c1C(Cc1ccccc1)C(C#N)=C(N)O2 (stereo unspecified) 28.5%, CC(C)NC(=O)/C=C/C(=O)O -17.6%, CCn1c(NCc2ccco2)nc2ccccc21 3.48%, Cc1cc(C)cc(OCC(=O)OCC(=O)c2ccc3c(c2)NC(=O)CO3)c1 -0.31%, O=C(CNC(=O)c1ccccc1)NCC(=O)OCc1ccccc1Cl -2.59%, O=C(CN(c1ccccc1)S(=O)(=O)c1ccc(F)cc1)NC1CCS(=O)(=O)C1 (stereo unspecified) 8.02%, CCOc1ccc(CC(=O)N2CCN=C2SCc2ccc([N+](=O)[O-])cc2)cc1 -3.75%, Cc1cc(C)c2cc(C(=O)N3CCC(Cc4ccccc4)CC3)[nH]c2c1 -4.41%, COC(=O)c1ccc(C(=O)OC)c(NC(=O)CSc2cccc[n+]2[O-])c1 -1.81%, Cc1ccc(-c2csc(/C(C#N)=C(\O)CCl)n2)cc1 6.37%, N#CC1=C(N)Oc2cc3ccccc3cc2C1c1cccnc1 (stereo unspecified) 0.21%, Cc1ccc(C2C(C#N)=C(N)Oc3nc(-c4ccccc4)[nH]c32)o1 (stereo unspecified) 94%, Cc1ccc(-c2c(C#N)c(N)nc3c2CCCC3)s1 9.55%, CC(=O)c1nn(-c2cccc(Cl)c2)cc1C(=O)c1ccco1 -0.97%, CC(=O)c1cc(Cl)ccc1OC(=O)c1ccco1 -7.24%, CN(C)CCNC(=O)C(c1ccccc1)c1ccccc1 4.43%, COc1cccc(C(=O)NNC(=O)C(=O)N2CCCCC2)c1 5.57%, O=C(Nc1cccc(C(=O)O)c1)/C(=C/c1ccc2c(c1)OCO2)NC(=O)c1cccc(Br)c1 51.7%, O=C(Nc1ccc(C(=O)O)cc1)/C(=C\c1ccc2c(c1)OCO2)NC(=O)c1ccc(Br)o1 12%, COCCn1nnnc1C(c1ccccc1OC)N1CCN(c2ccccc2F)CC1 (stereo unspecified) 0.44%, O=C(Cc1ccccc1)N1CCCC(c2nc(-c3ccc(S(=O)(=O)N4CCCC4)cc3)no2)C1 (stereo unspecified) 0.8%, O=C(O)CCn1cc(/C=C/C(=O)c2ccc(Cl)cc2)c(-c2cccc(Br)c2)n1 6.04%, O=C(O)CCn1cc(/C=C/C(=O)c2ccc(Cl)cc2)c(-c2ccc(Br)cc2)n1 31.8%, CN(C)c1ccc(/C=N/NC(N)=S)cc1[N+](=O)[O-] -6.38%, Nc1nonc1C(=O)N/N=C/c1cccc([N+](=O)[O-])c1 39.7%, CCCNS(=O)(=O)c1ccc(N2CCCC2=O)c([N+](=O)[O-])c1 -2.44%, CC(C)N(C(=O)C1CC(=O)OC12CCCCC2)C(C)C (stereo unspecified) -0.49%, CCC(=O)Nc1c(-c2ccc(OC)cc2)c(=O)c2ccccc2n1C 0.6%, Cc1ccc(NS(=O)(=O)Cc2ccccc2)nc1 -10.1%, O=S(=O)(Cc1ccccc1)Nc1ccc(Br)cn1 8.11%
